Reference: PubChem BioAssay (Tox21)
Where “and” joins values, the source holds several entries; their conditions need not be identical. Equal entries are not always repeated. Results filed as inconclusive are left out. Where a call stands in place of a potency, no number is given. The source holds several records for some structures; these can differ, active in one and inactive in another. Calls of active or inactive are those of the source. Unless noted, calls come from the whole dose curve.

Test: qHTS assay to identify small molecule agonists of the hypoxia (HIF-1) signaling pathway - cell viability counter screen (AID 1224844); note: nearly all actives have a fitted effect of over 50% in size
Conditions: HRE-bla ME-180 viability, CellTiter-Glo luminescence, 17 h; series mostly up to 76.8 µM
Summary of the method: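 Luminescent ATP content (CellTiter-Glo, 30 min, room temperature) served as the viability measure in HRE-bla ME-180 cells exposed to compounds for 17 hrs in low-serum medium (0.5% dialyzed FBS).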
Potency is the fitted concentration of half-maximal effect.

| SMILES | Potency |
| --- | --- |
| CCC(Cc1c(I)cc(I)c(N)c1I)C(=O)O (stereo not drawn) | 42.3 µM (active) and 15.1 µM (active) |
| CCO[Si](CCCNC(N)=O)(OCC)OCC | inactive |
| CCCCCCCCCCC(CO)CCCCCCCC (stereo not drawn) | inactive |
| CN1CCOCC1 | inactive |
| CCCN1C=CN(C)C1 | inactive |
| Nc1cc([N+](=O)[O-])ccc1C(=O)O | inactive |
| COc1cc([C@H]2Oc3cc([C@H]4Oc5cc(O)cc(O)c5C(=O)[C@@H]4O)ccc3O[C@@H]2CO)ccc1O | inactive |
| Cc1ccc(S(=O)(=O)NCl)cc1 | inactive |
| O=C(O)c1cc(=O)[nH]c(=O)[nH]1 | inactive |
| [O-]/[N+](=N\O)c1ccccc1 | inactive |
| CC(=O)Nc1ccc2c(c1)Cc1cc(NC(C)=O)ccc1-2 | inactive |
| Cc1ccc(C(C)(C)C)c(O)c1 | inactive |
| C[C@]12C=CC(=O)C=C1CC[C@H]1[C@@H]3C[C@@H](O)[C@](O)(C(=O)CO)[C@@]3(C)C[C@H](O)[C@@]12F | inactive |
| Cc1ccc2c(c1)C(=O)OC2=O | inactive |
| c1ccc2c(c1)ccc1ncccc12 | inactive |
| FC(F)(F)C(Cl)Br (stereo not drawn) | inactive |
| CC(C)=CCO | inactive |
| CC(=O)Oc1c(C)c(C)c2c(c1C)CC[C@@](C)(CCC[C@H](C)CCC[C@H](C)CCCC(C)C)O2 | inactive |
| CC(=O)[C@@]1(O)CC[C@H]2[C@@H]3C[C@H](C)C4=CC(=O)C=C[C@]4(C)[C@@]3(F)[C@@H](O)C[C@@]21C | inactive |
| Cc1ccc(C)c(O)c1 | inactive |

| SMILES | Potency |
| --- | --- |
| [Na+] | inactive |
| C1COCCN1 | inactive |
| OCCNCCO | inactive |
| COC(=O)c1ccc(C)cc1 | inactive |
| CC(C)(C)c1cccc(C(C)(C)C)c1O | 53.7 µM (active) and inactive |
| O=C1OC2(c3ccccc31)c1cc(I)c(O)c(I)c1Oc1c2cc(I)c(O)c1I | inactive |
| Oc1c(Cl)ccc(Cl)c1Cl | inactive |
| C=CN1CCCC1=O | inactive |
| NCCOCCO | inactive |
| CCCOCCO | inactive |
| CC1(C)C(C=C(Cl)Cl)C1C(=O)OCc1cccc(Oc2ccccc2)c1 (stereo not drawn) | inactive |
| Brc1nc2ccccc2s1 | inactive |
| CCCCCC=O | inactive |
| CN(C)C | inactive |
| c1ccc2c(c1)[nH]c1ccccc12 | inactive |
| O=C(O)CCCCCCCCCCCC(=O)O | 48.2 µM (active) and inactive |
| NCCN | inactive |
| CC1(C)O[C@@H]2C[C@H]3[C@@H]4C[C@H](F)C5=CC(=O)C=C[C@]5(C)[C@@]4(F)[C@@H](O)C[C@]3(C)[C@]2(C(=O)CO)O1 | inactive |
| CCCCCCC(C)O (stereo not drawn) | inactive |

Test: qHTS assay to identify small molecule agonists of H2AX (AID 1224845; active = well fitted activation curve with a large enough effect in the signal ratio in the repeat runs, not every such curve was filed as active; the % refers to the signal ratio)
Conditions: CHO-K1 phospho-H2AX Ser139 HTRF, 3 h; series mostly up to 154 µM
Summary of the method: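 Wild-type CHO-K1 cells, plated overnight, exposed 3hr at 37C to 15 concentrations (0.76% DMSO final). Lysed, then HTRF anti-pH2AX (S139) cryptate and anti-H2AX-d2 antibodies, 24 hr room temperature; 665/620 nm emission read.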

| SMILES | Potency |
| --- | --- |
| CCC(Cc1c(I)cc(I)c(N)c1I)C(=O)O (stereo not drawn) | inactive |
| CCO[Si](CCCNC(N)=O)(OCC)OCC | inactive |
| CCCCCCCCCCC(CO)CCCCCCCC (stereo not drawn) | inactive |
| CN1CCOCC1 | inactive |
| CCCN1C=CN(C)C1 | inactive |
| Nc1cc([N+](=O)[O-])ccc1C(=O)O | inactive |
| COc1cc([C@H]2Oc3cc([C@H]4Oc5cc(O)cc(O)c5C(=O)[C@@H]4O)ccc3O[C@@H]2CO)ccc1O | inactive |
| Cc1ccc(S(=O)(=O)NCl)cc1 | inactive |
| O=C(O)c1cc(=O)[nH]c(=O)[nH]1 | inactive |
| [O-]/[N+](=N\O)c1ccccc1 | inactive |
| CC(=O)Nc1ccc2c(c1)Cc1cc(NC(C)=O)ccc1-2 | inactive |
| Cc1ccc(C(C)(C)C)c(O)c1 | inactive |
| C[C@]12C=CC(=O)C=C1CC[C@H]1[C@@H]3C[C@@H](O)[C@](O)(C(=O)CO)[C@@]3(C)C[C@H](O)[C@@]12F | inactive |
| Cc1ccc2c(c1)C(=O)OC2=O | inactive |
| c1ccc2c(c1)ccc1ncccc12 | inactive |
| FC(F)(F)C(Cl)Br (stereo not drawn) | inactive |
| CC(C)=CCO | inactive |
| CC(=O)Oc1c(C)c(C)c2c(c1C)CC[C@@](C)(CCC[C@H](C)CCC[C@H](C)CCCC(C)C)O2 | inactive |
| CC(=O)[C@@]1(O)CC[C@H]2[C@@H]3C[C@H](C)C4=CC(=O)C=C[C@]4(C)[C@@]3(F)[C@@H](O)C[C@@]21C | inactive |
| Cc1ccc(C)c(O)c1 | inactive |

| SMILES | Potency |
| --- | --- |
| [Na+] | inactive |
| C1COCCN1 | inactive |
| OCCNCCO | inactive |
| COC(=O)c1ccc(C)cc1 | inactive |
| CC(C)(C)c1cccc(C(C)(C)C)c1O | inactive |
| O=C1OC2(c3ccccc31)c1cc(I)c(O)c(I)c1Oc1c2cc(I)c(O)c1I | 51.1 µM (active) |
| Oc1c(Cl)ccc(Cl)c1Cl | inactive |
| C=CN1CCCC1=O | inactive |
| NCCOCCO | inactive |
| CCCOCCO | inactive |
| CC1(C)C(C=C(Cl)Cl)C1C(=O)OCc1cccc(Oc2ccccc2)c1 (stereo not drawn) | inactive |
| Brc1nc2ccccc2s1 | inactive |
| CCCCCC=O | inactive |
| CN(C)C | inactive |
| c1ccc2c(c1)[nH]c1ccccc12 | inactive |
| O=C(O)CCCCCCCCCCCC(=O)O | 111 µM (active) and inactive |
| NCCN | inactive |
| CC1(C)O[C@@H]2C[C@H]3[C@@H]4C[C@H](F)C5=CC(=O)C=C[C@]5(C)[C@@]4(F)[C@@H](O)C[C@]3(C)[C@]2(C(=O)CO)O1 | inactive |
| CCCCCCC(C)O (stereo not drawn) | inactive |
